Values joined by “and” are separate entries in the source; they are usually repeats but may differ in a detail not shown here. Equal values may be shown once. This is part of a sample that, as a whole, favours compounds with a hit. Of some 79,000 tested, about 15% had one in any assay. No stated cut-off is given here; in the data, active means growth inhibition above about 70%; inactive means the rest.
How the values were obtained:
[1] = NCI Yeast Anticancer Drug Screen. Data for the rad50 strain (AID 155);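 further: 0% = growth of vehicle-only cultures of the same strain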; details: S. cerevisiae rad50 strain growth inhibition, active compounds read high; at 50.0 µM unless noted
Procedure, shortened: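 Inhibition values express reduced yeast growth in compound-treated cultures relative to vehicle-treated controls.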

[2] = NCI Yeast Anticancer Drug Screen. Data for the sgs1 mgt1 strain (AID 161);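 further: 0% = growth of cultures given vehicle only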; details: S. cerevisiae sgs1 mgt1 strain, active compounds read high; at 50.0 µM unless noted
Procedure, shortened: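 Mutant yeast exposed to compound; growth scored against vehicle-only wells.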

[3] = NCI Yeast Anticancer Drug Screen. Data for the cln2 rad14 strain (AID 165);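 further: 0% = growth equal to vehicle treated cultures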; details: S. cerevisiae cln2 rad14 strain, active compounds read high; at 50.0 µM unless noted
Procedure, shortened: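 The screen exposed genetically defined yeast (cln2 rad14) to test compounds and scored growth inhibition relative to vehicle-treated controls.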

[4] = NCI Yeast Anticancer Drug Screen. Data for the bub3 strain (AID 167); details: S. cerevisiae bub3 mutant strain, active compounds read high; at 50.0 µM unless noted
Procedure, shortened: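 Steps: expose the mutant yeast strain to compound; grow alongside vehicle-treated cultures; measure growth; express inhibition against the vehicle cultures.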

[5] = NCI Yeast Anticancer Drug Screen. Data for the mlh1 rad18 strain (AID 175); details: S. cerevisiae mlh1 rad18 strain growth inhibition, active compounds read high; at 50.0 µM unless noted
Procedure, shortened: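 Compound-treated yeast growth, normalised to vehicle controls. Strain bears defined DNA repair mutations.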

[6] = NCI Yeast Anticancer Drug Screen. Data for the mec2-1 strain (AID 157); details: S. cerevisiae mec2-1 strain, active compounds read high; at 50.0 µM unless noted
Procedure, shortened: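 Cells of the genetically defined mec2-1 yeast strain are incubated with test compound. Inhibition of growth is calculated against vehicle-treated controls.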

Measured: growth inhibition

OC1COC(OCc2ccccc2)C(O)C1O (centres undefined)
inactive: [1] -16.4% and -2.85% | [2] -18.1% and -11.5% | [3] -18.2% and -46.3% | [4] 2.25% and 6% | [5] -3.4% and -12.2%

N/N=C1/CCN2CCCc3cccc1c32
inactive: [1] 11.2% | [2] 1.25% | [3] -27.4% | [4] -19.4% | [5] 10.1%

CCCCCCCCC(=O)NCO
inactive: [1] -17.8% | [2] -21.4% | [3] -3.4% | [4] -25.6% | [5] -24.1%

O=C1c2cc([N+](=O)[O-])ccc2-c2ccc3c4ccc5c6c(ccc(c7ccc1c2c73)c64)C(=O)c1cc([N+](=O)[O-])ccc1-5
inactive: [1] 14% | [2] -3.15% | [3] 21.4% | [4] -35.2% | [5] 26.1%

CN(C)c1ccc(O[Si](Oc2ccc(N(C)C)cc2)(Oc2ccc(N(C)C)cc2)Oc2ccc(N(C)C)cc2)cc1
inactive: [1] 27.6% | [2] 25.8% | [3] 29.4% | [4] 14.3% | [5] 43.8%

Nc1nc(Cl)c(C=O)c(NCC2(CO)CC(CCc3ccccc3)C2)n1 (centres undefined)
inactive: [1] 15.4% | [2] -32.8% | [3] -2.2% | [4] -22%

CSc1nc(SC)c2cnn(CC3CO3)c2n1 (centres undefined)
inactive: [1] 44.2% | [2] 60.8% | [3] 11.1% | [4] -20.1% | [5] 39.5%

NN=C(c1ccc([N+](=O)[O-])cc1)c1ccc([N+](=O)[O-])cc1
inactive: [1] -3.3% | [2] -25.6% | [3] -9.65% | [4] 27% | [5] -0.7%

ClN(Cl)c1nc(-c2ccccc2)nc(N(Cl)Cl)n1
inactive: [1] 18.1% | [2] 34.9% | [3] -38.1% | [4] 32.5% | [5] 31.5%

C=CCOC(=O)NC(CC(C)C)C(=O)NCC(N)=O (centres undefined)
inactive: [1] -10.4% | [2] -4.3% | [3] -10.9% | [4] -45.5% | [5] -28%

CN(C)c1ccc(/C=C2\C[N+](C)(C)C/C(=C\c3ccc(N(C)C)cc3)C2=O)cc1
inactive: [1] 6.9% | [2] 9.35% | [3] -2.55% | [4] -3.45% | [5] 32.8%

Cn1c(=S)[nH]c2c(Cl)cc(Cl)cc2c1=O
inactive: [1] -40.4% | [2] -7.1% | [3] -13.9% | [4] -27.7% | [5] -51.9%

CCCc1cc2c(cc1CC#N)OCO2
inactive: [1] -5.65% | [2] -9.85% | [3] 2.4% | [4] -3.25% | [5] 17.6%

COC(=O)C1CCCCCCCCCCC12SCCCS2 (centres undefined)
inactive: [1] -32.5% | [2] -17.5% | [3] 16.2% | [4] -5.7% | [5] -30%

Cc1nc2c(cc1C(=O)NN)c(=O)n(C)c(=O)n2C
inactive: [1] 8.8% | [2] -8.5% | [3] -5.85% | [4] -8.05% | [5] 31.6%

O=C(NCCCCCSC(=O)c1ccccc1)c1ccccc1
inactive: [1] -0.35% | [2] 7.95% | [3] 13.8% | [4] 15.7% | [5] -4%

C=C1CC[C@](C)(O)[C@@]2(C)CC[C@H]3C(=C(C)C)C(=O)C[C@]3(C)C[C@H]12
inactive: [1] 12.1% | [2] 10.2% | [3] 18.5% | [4] 1.7% | [5] 23.8%

CN(C)c1ccc(Cc2ccc(N(C)C)cc2N)cc1
inactive: [1] -0.85% | [2] 2.75% | [3] 10.1% | [4] -25.2% | [5] -4.05%

CC(C)N=C(N)N=C(N)N
inactive: [1] 30.9% | [2] 3.85% | [3] 3.9% | [4] 30.2% | [5] -3.2%

Cn1c2ccccc2c2nnc(NCCCO)nc21
inactive: [6] 21.7% | [2] 18.8% | [3] 43.3% | [4] 25% | [5] 11.2%

CCC1CC(C)=CCN1S(=O)(=O)c1ccc(C)cc1 (centres undefined)
inactive: [6] -2.3% | [2] 4.4% | [3] 18.6% | [4] 12.2% | [5] 2.35%

Cc1nn(C(=O)c2ccc(Cl)cc2)c2c1C(c1ccc([N+](=O)[O-])cc1)SC(N)=N2 (centres undefined)
inactive: [6] 7.4% | [2] 16.4% | [3] -16.8% | [4] -16.1% | [5] -4.1%

CN(C)C(=O)Sc1ccc(C(C)(C)C)cc1
inactive: [6] -8.1% | [2] -15.7% | [3] -41.5% | [4] -1.65% | [5] -28.2%

CCOc1ccc(C(=O)C[N+]2(CCc3ccccc3)CCOCC2)cc1
inactive: [6] 6.3% | [2] 11.6% | [3] 6.2% | [4] -0.7% | [5] 41%

COc1ccc(OC)c(NC(=O)CCCC(=O)C(C#N)c2ccc(CC#N)cc2)c1 (centres undefined)
inactive: [6] -17.6% | [2] -34.5% | [3] -40.8% | [4] 3.1% | [5] -25.6%

CC(=O)CC/C=C(\C)CC(C)C
inactive: [6] 11.6% | [2] 2.85% | [3] 13.6% | [4] 9.8% | [5] 10.1%

O=S(=O)(/C(=C\c1ccccc1)c1ccccc1)c1ccccc1
inactive: [6] -12.4% | [2] -12.8% | [3] -17.7% | [4] -4.5% | [5] -6.65%

CCOC(=O)CSCC(C)C(=O)OC (centres undefined)
inactive: [6] -0.5% | [2] -2.7% | [3] 7.2% | [4] 2.5% | [5] 2.25%

Cc1ccc(Nc2ccc(C)cc2[N+](=O)[O-])cc1
inactive: [6] -2.25% | [2] 32.9% | [3] 15.1% | [4] 31.6% | [5] 17.6%

CC1(C)OCC(C2OC3OC(C)(C)OC3C2N)O1 (centres undefined)
inactive: [6] 10.7% | [2] 11.1% | [3] -2.95% | [4] 21.8% | [5] 5.4%

CCOC(=O)N(C)C1(c2ccccc2)CCN(CCCC(=O)c2ccc(F)cc2)CC1
inactive: [6] -34.9% | [2] 7.55% | [3] -26.6% | [4] -7% | [5] -17.2%

Nc1ccc(NC(=O)Nc2ccccc2)cc1
inactive: [6] -19.2% | [2] -0.7% | [3] -32.4% | [4] -22.3% | [5] -15.1%

CCCOc1cc2c(cc1C(C)c1ccc(OC)c(C)c1)OCO2 (centres undefined)
inactive: [6] 3.45% | [2] -6% | [3] -87.7% | [4] 4.55% | [5] 4.15%

CC(=O)OC/C(=C/C#N)C1CCC2C3CC=C4CC(OC(C)=O)CCC4(C)C3CCC12C (centres undefined)
inactive: [6] -1.25% | [2] -3.75% | [3] -12.8% | [4] -2.15% | [5] 8.65%

Reference: PubChem BioAssay (NCI)
